{
  "source": "paper PMC12136788",
  "binders": {"B1": {"name": "chr11:30000241:30000242:-_ENSMUSG00000020315_ENSMUST00000011877|mus_hu|motif|central (ssRNA)", "RNA": "GGGAGUUCUACAGUCCGACGAUCUAUUUCCAACACAGCCUCACAAAAUUGAGGAACAGUUUAAAUACUGAGAUCGGAUCGGUAUAAUUUCAUUAAAAAAAAAAUCUGGCCUUCCCUCUGCACCUCAAACUUUUGUAACUUGGACAACAGAGGAUUGAGCAUCA"}, "B2": {"name": "chr10:112657927:112657928:+_ENSG00000150593_ENST00000280154|hu_hu|FALSE|FALSE (ssRNA)", "RNA": "GGGAGUUCUACAGUCCGACGAUCCAGAAAUGCCUUGUACCCAAAACAAGUGCUUAAAAAAAAAAAAAAAAAAAACUUGUGCUAACAACUCUUACAAUUCAGAUAUAUAUUUUUAUAACAUCUAAGACUGCAAGAGUUCUUAUACAACAGAGGAUUGAGCAUCA"}, "B3": {"name": "chr18:77179482:77179483:+_ENSMUSG00000090000_ENSMUST00000026487|mus_mus|FALSE|FALSE (ssRNA)", "RNA": "GGGAGUUCUACAGUCCGACGAUCAAGUAUGCUCCAAUCCGGGAGUGCUCCUGCCUCUGAUAAUCUGAUCUACAAGUGCAACUACAAUUAAAAAAAAAAAAAAAUCAGAUAGAUAGAAACUCUGGUUUUAUUGUCAACUUUACUCAACAGAGGAUUGAGCAUCA"}, "B4": {"name": "chr17:65740002:65740003:+_ENSG00000130935_ENST00000581375|hu_hu|hu_hu_hu_mus_False|8_8 (ssRNA)", "RNA": "GGGAGUUCUACAGUCCGACGAUCAACAAAUCUUUCUUCCCUGGACGAACAGGAAGAUUCAUAUUAAAAAAAAUAUAUAUCCAUCAAGUUAGGUGUGGUGGCCACACCUUUACUCCCAGCACUUUGGGAAUAUAAUCUCUGAGUCAACAGAGGAUUGAGCAUCA"}, "B5": {"name": "chr10:112657927:112657928:+_ENSG00000150593_ENST00000280154|hu_hu|motif|central (ssRNA)", "RNA": "B2 RNA with U82G, A83G"}, "B6": {"name": "chr11:30000241:30000242:-_ENSMUSG00000020315_ENSMUST00000011877|mus_hu|FALSE|FALSE (ssRNA)", "RNA": "B1 RNA with G75U, G76A, G80U, G81A"}, "B7": {"name": "chr21:44329077:44329078:+_ENSG00000160194_ENST00000354250|hu_hu|motif|central (ssRNA)", "RNA": "GGGAGUUCUACAGUCCGACGAUCCUCCCGGCCUGAGGAGGGCUGAGGCAUCCUGAAUUUUGAGAGUUCGAGGUUGAGGUCGGAGAAGGUGUACGUGCUGUAGUCAUGAUGCUGCAGGUUCUUGUAGGUAGUGUUGUCAAACGGCAACAGAGGAUUGAGCAUCA"}, "B8": {"name": "chr8:13019134:13019135:+_ENSMUSG00000031442_ENSMUST00000123811|mus_mus|FALSE|FALSE (ssRNA)", "RNA": "GGGAGUUCUACAGUCCGACGAUCUGGCUGACAGGGGCCUCCUGUUUCCAGAGAUCUCGGAGCACCAUCCCCUCCCAAACUAAGCAAGCCCAAGCAAAAAUAAAAAUUAAAAAUAAAAAAAAACCAAAAAACUUAGAGAUUUGCCAACAGAGGAUUGAGCAUCA"}, "B9": {"name": "chr8:117868997:117868998:-_ENSG00000164754_ENST00000297338|hu_hu|motif|central (ssRNA)", "RNA": "GGGAGUUCUACAGUCCGACGAUCCACCCCUGCCUCAGAGAGGGCAGGGGGAUCAUCAAAGAUACCGCCAUCAUUAUUACGGAUAAGUUUGUCAUCUAAUAUUCCACCAUCAUUUCCUUCUCCAAAAUUAUCAUCCUUAUAUUGCAACAGAGGAUUGAGCAUCA"}, "B10": {"name": "chr2:115689366:115689367:-_ENSMUSG00000027210_ENSMUST00000074285|mus_mus|FALSE|FALSE (ssRNA)", "RNA": "GGGAGUUCUACAGUCCGACGAUCUCUUUGAAGAACAGUCCCCCAAAAUCAUAAUAAGAAUUGGCUUAUGAAGCACAAACUAUAAAGAUCUGUUUGAAACUAAAGGACACAUGGACGGGGGGAACAAAGGCCGGGCAUGAAAACCAACAGAGGAUUGAGCAUCA"}, "B11": {"name": "chr1:225611761:225611762:-_ENSG00000143815_ENST00000272163|hu_mus|hu_hu_hu_mus_True|18_78 (ssRNA)", "RNA": "GGGAGUUCUACAGUCCGACGAUCCCAGGCCAUCGGCCUCUGACCACUUCACCCUCAGCAAAUUUCCUACUUGGCAUUUUCUAAAAUUAGUCUGGCCGCGCUCCGGCGGGAACUCCAGACGGCUCCCGACAGUCACCAGCAGCCCAACAGAGGAUUGAGCAUCA"}, "B12": {"name": "chr17:62500844:62500845:-_ENSG00000108654_ENST00000583239|hu_mus|motif|central (ssRNA)", "RNA": "GGGAGUUCUACAGUCCGACGAUCUUGAUAAAAAUUCUUCUCAAAUUUGGGCAGCUCAUCAAGAUUCCACUUCUUUUUAACGGGUUUCUCCCCAGGAUUUCCAAACUUCUUUCCAGAGAGGGGUCCUGUUCUACUCCCUCCAAACAACAGAGGAUUGAGCAUCA"}, "B13": {"name": "chr8:86519384:86519385:+_ENSMUSG00000005469_ENSMUST00000005606|mus_mus|FALSE|FALSE (ssRNA)", "RNA": "GGGAGUUCUACAGUCCGACGAUCUAAAUUAGAUGCAUGGAACUCUAGGGCCCUCUGGCUGUUCGAUCCAACCCUCCCACCCCCAACCGGAAAAAAAAUAGAAAGAAAAAGAAAAAAUGAAAGAGAACCCAAGGGGCACAAGCACAACAGAGGAUUGAGCAUCA"}, "B14": {"name": "chr11:93905761:93905762:+_ENSMUSG00000020859_ENSMUST00000103168|mus_mus|FALSE|FALSE (ssRNA)", "RNA": "GGGAGUUCUACAGUCCGACGAUCCGCUGGCACCCCGGUAGAAAUAGAAAAGUGCACAAGCAGCAAAACAGAGAGAGAUACUAAGAUCGCAGAAUUAAUGACCACCGCCCCGCCAACAAAGCCAAACACAAACAGCAGCAUGCACAACAGAGGAUUGAGCAUCA"}, "B15": {"name": "chr8:13019134:13019135:+_ENSMUSG00000031442_ENSMUST00000123811|mus_mus|motif|central (ssRNA)", "RNA": "B8 RNA with U80G, A81G"}, "B16": {"name": "chr5:116097646:116097647:+_ENSMUSG00000029518_ENSMUST00000031492|mus_mus|FALSE|FALSE (ssRNA)", "RNA": "GGGAGUUCUACAGUCCGACGAUCUAAAAAGCAUAAUUAGAAACUUUCAAUACAGAAAUAGUCCUAGCAAACCAUUUAAAAGUUGGUUGUUUGACAGGAGUUUCACAUCGGGCCCACCAGGGUACCAGUGUAGCCCUGAUUCUCCAACAGAGGAUUGAGCAUCA"}},
  "note": "Positions count from the first letter of the chain named. The full ranking holds about 24,000 sequences; the median of “enrichment r” is about 0.99, and the highest 2% start at about 3.7. What follows is part of a selection rich in the highest values, with near analogues and random picks from the rest.",
  "data": [
    {"target": "T1, UNK ZnF1-3 (human, UniProt Q9C0B0 31-174)", "T1 sequence": "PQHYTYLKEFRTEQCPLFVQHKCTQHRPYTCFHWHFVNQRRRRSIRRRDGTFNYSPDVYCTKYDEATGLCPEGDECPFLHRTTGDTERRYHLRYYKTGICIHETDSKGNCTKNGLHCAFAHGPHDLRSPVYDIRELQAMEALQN", "test": "nsRBNS (natural sequence RNA bind-n-seq); RBNS binding buffer (assumed for nsRBNS): 25 mM Tris pH 7.5, 150 mM KCl, 3 mM MgCl2, 0.01% Triton X-100, 500 ug/ml BSA, 20 U/ml SUPERase-In, 4 C; UNK is unkempt and MSI1 is Musashi-1; names of the RNAs are library labels; protein concentration not given here; high values mean tight binding", "units": {"binding signal": "enrichment R"}, "values": [
      {"binder": "B1", "binding signal": 3.58},
      {"binder": "B2", "binding signal": 3.61},
      {"binder": "B3", "binding signal": 2.98},
      {"binder": "B4", "binding signal": 1.12},
      {"binder": "B5", "binding signal": 4.04},
      {"binder": "B6", "binding signal": 4.16},
      {"binder": "B7", "binding signal": 1.5},
      {"binder": "B8", "binding signal": 21.6},
      {"binder": "B9", "binding signal": 1.12},
      {"binder": "B10", "binding signal": 2.13},
      {"binder": "B11", "binding signal": 1.27},
      {"binder": "B12", "binding signal": 1.28},
      {"binder": "B13", "binding signal": 6.04},
      {"binder": "B14", "binding signal": 2.57},
      {"binder": "B15", "binding signal": 14.4},
      {"binder": "B16", "binding signal": 0.472}
    ]}
  ]
}
